# Experimental data: PubChem BioAssay AID977606 (Broad Institute, 2014)
# About 430 (29%) of roughly 1,500 compounds were called active. The list is a sample of the results. Results with a measured potency or affinity are listed apart. A number with no mark means an inactive call. How the calls were made is not given here.
# Test: glucose-independent GLuc insulin release activation – cell-based, INS-1E, Gaussia luciferase, luminescence, cherry-pick, counter-screen for glucose-dependent insulin secretion activators, dose response (AID 977606);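 further: 0% = median of neutral control wells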
# Details: INS-1E Gaussia luciferase insulin secretion, no glucose, 100% = twice neutral-control luminescence; series mostly up to 35 µM; activation: at the top concentration
row,SMILES,activation [%]
1,O=C(NCc1ccccc1)C(c1ccncc1)n1c(=O)c(-c2ccccc2)nc2ccccc21 (stereo not given),28.8
2,CN1CCC(N(C)S(=O)(=O)c2ccc(NC(=O)COc3cccc(Cl)c3)cc2)CC1,-23.8
3,O=C(COc1ccccc1)Nc1ccccc1C(=O)NC1CC1,-7.06
4,N#CC1=C(N)Oc2n[nH]c(-c3ccc(F)cc3)c2C1c1cccnc1 (stereo not given),2.56
5,COc1ccc(CCNS(=O)(=O)c2cn(C)cn2)cc1OC,-16.4
6,NC1=NC[C@H](Cc2ccccc2)N1CCCCC1CCCCC1,114
7,CN=C1c2ccccc2CN1c1cccc(C(=O)OC)c1,-4.38
8,Cc1ccc(S(=O)(=O)/N=C2\CN(C)C(=O)N2C)cc1,-12.3
9,CSc1ccc(/C=N/N(C)S(=O)(=O)c2ccc(C)cc2)cc1,-4.63
10,Cc1cc(Br)ccc1NC(=O)CN(C)C(=O)C1CSC2(C)CCC(=O)N12 (stereo not given),9.16
11,Cc1ccc(NC2c3ncccc3C(=O)N2C2CCCCC2)cc1 (stereo not given),17.3
12,CCSc1nnc(-c2cccnc2)n1-c1ccc(C)c(Cl)c1,5.24
13,Cc1ccc(-c2cc(C(=O)Nc3nn[nH]n3)c3ccccc3n2)c(C)c1,-0.923
14,COc1ccc(CCNC(=O)CCc2nc3ccccc3[nH]2)cc1OC,5.63
15,Cc1ccc(-c2nnc3sc(-c4ccncc4)nn23)cc1,27.7
16,O=c1c2[nH]cnc2n(-c2ccc(F)cc2)c(=O)n1Cc1ccccc1,10.5
17,COc1ccc(S(=O)(=O)NC2CCCCC2)cc1C,20.3
18,Cc1cc(C(=O)NC(C)CCC(C)C)c2ccccc2n1 (stereo not given),13.7
19,O=C(Nc1ccccc1C(=O)N/N=C/c1ccccc1)c1ccco1,-6.08
20,CONc1nc(NC(C)(C)C)nc(OCC#N)n1,-9.96
21,COc1ccc2oc(C(=O)Nc3nnc(C)s3)c(C)c2c1,-19.6
22,COc1ccc(CCN(C)C(=O)c2oc3ccccc3c2C)cc1OC,-10.6
23,Cc1ccc(S(=O)(=O)N(CC(=O)Nc2ccc(C)cc2C)C(=O)N2CCN(C)CC2)cc1,7.3
24,CCC(c1nnnn1-c1ccc2c(c1)OCCO2)N1CCc2ccccc2C1 (stereo not given),-4.74
25,CCOc1cc(CNc2cccc3[nH]c(C)nc23)ccc1OC,-6.58
26,CCOC(=O)c1cnc2ccc(OCC)cc2c1N1CCN(c2ccccc2)CC1,4.79
27,O=C(Nc1cccnc1)c1cnn2c(C(F)F)cc(C3CC3)nc12,-8.04

row,SMILES,activation [%]
1,C[C@@H]1CN([C@H](C)CO)C(=O)c2cc(C#CCN(C)C)cnc2O[C@H]1CN(C)S(=O)(=O)c1cn(C)cn1,6.63
2,C[C@H]1CN([C@@H](C)CO)C(=O)c2ccccc2-c2ccccc2CO[C@@H]1CN(C)Cc1cccc(C(F)(F)F)c1,1.11
3,C[C@@H]1CN([C@H](C)CO)S(=O)(=O)c2ccc(-c3ccc(C#N)cc3)cc2O[C@H]1CN(C)C,0.541
4,C[C@@H]1CN([C@@H](C)CO)C(=O)c2cccc(NC(=O)Nc3ccc(C(F)(F)F)cc3)c2O[C@H]1CN(C)Cc1ccc(Cl)c(Cl)c1,29.3
5,C[C@@H]1CN([C@H](C)CO)C(=O)Cc2cc(NC(=O)CCCN(C)C)ccc2O[C@H]1CN(C)Cc1ccc(-c2ccccc2)cc1,36.9
6,C[C@H]1CN([C@@H](C)CO)C(=O)c2ccccc2-c2ccccc2CO[C@@H]1CN(C)Cc1ccc(Cl)c(Cl)c1,33.1
7,C[C@@H]1CN([C@@H](C)CO)C(=O)CCCn2nncc2CO[C@H]1CN(C)Cc1ccccc1,6.88
8,Cc1cccc(C)c1-n1nnnc1C1(C)CCC(=O)N1Cc1cccs1 (stereo not given),-13
9,Cc1ccc(-n2ncc3c2CC(C)(C)CC3NC(=O)CCCN2CCCC2=O)cc1 (stereo not given),-13.3
10,CCN(CC)CCn1c(=N)n(CC(O)COc2ccccc2)c2ccccc21 (stereo not given),-12.7
11,COCCNc1nc(Oc2cncc(Cl)c2)c2sccc2n1,9.21
12,Cc1ccc(C)c(S(=O)(=O)Nc2ccc(C(=O)N3CCC3)cc2)c1,10.9
13,N#Cc1cccnc1Nc1cccc(Cl)c1,0.724
14,Cc1nc2ccccc2c(=O)n1/N=C/c1ccc(N(C)C)cc1,-0.341
15,Cc1noc(C)c1NC(=O)N(C)C[C@H]1Oc2c(NC(=O)C3CCCCC3)cccc2C(=O)N([C@H](C)CO)C[C@@H]1C,-7.5
16,C[C@@H]1CN([C@H](C)CO)C(=O)c2cc(C#CCc3ccccc3)cnc2O[C@H]1CN(C)C(=O)C1CCC1,23.1
17,CCOC(=O)c1sc(NC(C)=O)nc1-c1ccccc1,-5.44
18,CN(C(=O)COC(=O)c1cccs1)c1ccccc1,-7.76
19,O=C(O)C(Cc1ccc(O)cc1)N1C(=O)c2ccccc2C1=O (stereo not given),-3.37
20,CCOc1ccccc1Nc1cc2n(c(=O)n1)CCc1cc(OC)c(OC)cc1-2,-4.8
21,COC(=O)c1cccc(-n2c(=O)n(Cc3ccccc3)c(=O)c3[nH]cnc32)c1C,0.767
22,O=C(O)c1ccc(S(=O)(=O)N2CCC3(CC2)CC(=O)c2ccccc2O3)cc1,-15
23,CCOC(=O)c1c(C)[nH]c(C(=O)COC(=O)c2cnccn2)c1C,14
24,COc1ccc(N/C=C/C(=O)c2ccc(Cl)cc2)cc1,48.8
25,CCOc1ncccc1C(=O)Nc1ccc(S(=O)(=O)Nc2nc(C)cc(C)n2)cc1,-2.86
26,COc1cc2ccc(CC(=O)O)cc2cc1OC,3.11
27,C[C@H](O)[C@@H]1CN2CCc3ccc(-c4ccc5c(c4)OCO5)cc3[C@@H]2C[C@@H]1N(C)C(=O)c1cccc(Cl)c1,-6.37

row,SMILES,activation [%]
1,CC(O)c1nc2ccc(Cc3ccc4nc(C(C)O)[nH]c4c3)cc2[nH]1 (stereo not given),6.67
2,Cc1ccc(-c2csc(NC(=O)CCCc3cccs3)n2)cc1,-13.3
3,O=C(Cc1csc(NC(=O)c2ccccc2)n1)NO,4.16
4,CCc1c(C(=O)Nc2ccc(C)c(C)c2)[nH]c(C)c1C(C)=O,-2.69
5,CC(=O)Nc1ccc(-c2ccnc3c2CC(C)(C(=O)Nc2cccc(OC(F)(F)F)c2)O3)cc1 (stereo not given),-18
6,CCSc1ncnc2c(C#N)c3n(c12)CCCCC3,-23.6
7,CN1CCCC1CCNC1C2CC3CC(C2)CC1C3 (stereo not given),10.6
8,Cc1c(C(=O)N(C)CCc2cnn(C)c2)oc2c(F)cccc12,-6.35
9,COC(=O)C[C@@H]1OC[C@H](C(C)C)N1S(=O)(=O)c1ccc(C)cc1,-4.61
10,Cc1ccc(-n2nc3c(c2NC(=O)C2CC2)CS(=O)(=O)C3)cc1,-70.2
11,CCc1cc(=O)oc2c(CNCc3ccc(OC)cc3OC)c(O)c(Cl)cc12,3.11
12,CN1CCN(c2ccc(NC(=O)c3ccc(Oc4ccccc4)cc3)cc2)CC1,12.1
13,COc1ccc(S(=O)(=O)N2CCCCC2)cc1NC(=O)C1CCCC1,13.5
14,N#Cc1cnn2c(C(F)(F)F)cc(-c3ccccc3)nc12,-6.6
15,CCCCc1nnc2c(N(C)S(=O)(=O)c3ccccc3)nc3ccccc3n12,26.2
16,O=C(CCn1nc(-c2ccc(Cl)cc2)ccc1=O)NCCCN1CCCCCC1,-10.3
17,Cc1cc(-c2ccc(Cl)cc2)n2nc(C)cc2n1,9.9
18,COc1ccc(-n2c3c(c(=O)[nH]c2=O)C(NS(=O)(=O)c2ccc(Cl)cc2)(C(F)(F)F)C(=O)N3)cc1 (stereo not given),-6.54
19,CCOc1ccc(CCNC(=O)c2cc(C)on2)cc1OCC,17.1
20,CC(=O)Cc1nsc(NC(=O)c2ccc(-c3cccc(Cl)c3)o2)n1,13.1
21,CCOc1cccc2cc(C(=O)Nc3cc(C)on3)c(=O)oc12,-5.12
22,O=C(NCCc1ccccc1)c1cc(-c2ccc3c(c2)OCO3)on1,-11.9
23,CC(=O)c1cccc(NC2c3ncccc3C(=O)N2Cc2ccco2)c1 (stereo not given),5.07
24,COC(C)(C)c1cc(C(C)(C)C)nc(N)n1,-4.56
25,O=C(O)CCN1c2ccccc2Sc2ccccc21,-13.1
26,CC1=NN(C(N)=S)C(=O)C1N=Nc1ccccc1C (stereo not given),-12.7
27,O=c1cc(-c2cccc(Br)c2)nc(-c2ccccc2F)o1,18.6

row,SMILES,activation [%]
1,COc1cccc(-c2nnn(CC(=O)O)n2)c1,-2.57
2,C1CCN(CCCNC2C3CC4CC(C3)CC2C4)C1 (stereo not given),5.94
3,CC(=O)Nc1nc(CC(C)C)cc(-c2ccco2)c1C#N,-11.2
4,CC(C(=O)N1CCC(C(N)=O)CC1)N(c1ccc(Oc2ccccc2)cc1)S(C)(=O)=O (stereo not given),2.24
5,COc1ccc(C(=O)NCC(=O)OCC(=O)Nc2ccc(C)c(S(=O)(=O)N(C)C)c2)cc1OC,13.4
6,c1nc(N2CCOCC2)c2c3c(sc2n1)CCCC3,3.5
7,N#CC1=C(N)Oc2nc(-c3ccccc3)[nH]c2C1c1cccnc1 (stereo not given),6.08
8,COc1cc(/C=N/NC(=O)C(C)n2nnc3ccccc32)ccc1O (stereo not given),20.6
9,CCC(=O)Nc1ccc(C(=O)N/N=C/c2cccnc2)cc1,-9.47
10,COc1ccc(N2CCN(S(=O)(=O)c3ccc(-c4cc(C)no4)s3)CC2)cc1,-0.25
11,Cc1ccc(S(=O)(=O)N2CCN(C(=O)COC(=O)c3ccc(O)cc3)CC2)c(C)c1,-21.2
12,Cc1ccc(C(C)C)c(OCCNCCc2ccccc2)c1,296
13,Cc1nn(-c2ccccc2)c2c1C(O)CC(C)(C)C2 (stereo not given),8.92
14,CC/C(O)=C1\C(=O)CC(c2ccccc2)CC1=NC(C)C (stereo not given),-3.66
15,CCc1ccc(OCC(=O)NC(=S)Nc2ccc(C)cc2C)c(Br)c1,-3.07
16,COc1ccc(CCNC(=O)COC(=O)c2cncc(Br)c2)cc1OC,-8.17
17,CCOC(=O)C1=NN(C(=O)Nc2cccc(C(F)(F)F)c2)C2C(=O)N(c3cccc(C(F)(F)F)c3)C(=O)C12 (stereo not given),-8.05
18,C[C@@H]1CC2=C(C(=O)OC(C)(C)O2)[C@H](c2ccc(Cl)cc2)O1,14.6
19,Cn1c(=O)c(=O)n(C)c2cc(S(=O)(=O)N3CCN(c4ccc(F)cc4)CC3)ccc21,-6.48
20,COc1ccc(C2=NOC(C(=O)NCc3ccccn3)C2)cc1OC (stereo not given),-18.3
21,COc1ccc(-c2cnc(N)nc2-c2ccc(OC)cc2)cc1,-4.31
22,CCOc1ccc(CCNC(=O)COC(=O)c2cccnc2SC)cc1OCC,9.47
23,CC(C)c1ccc2oc(=O)cc(CN3CCCCC3)c2c1,3.9
24,CC1=C(C(=O)N2CCOCC2)CC(CC(=O)NCCCN(C)C)C(=O)N1CCCN1CCCC1=O (stereo not given),0.538
